PubChem BioAssay (NCI)
This is part of a sample that, as a whole, favours compounds with a hit. Of some 83,000 tested, about 20% had one in any assay.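 The test compound was applied at a single concentration to cells in 96-well plates for 48 hours, and percent growth was recorded.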 Unmarked numbers belong to inactive results. The source made the active and inactive calls. Rule for the calls: active = growth percent below 10; inactive = the rest.

The compounds below were run on NCI-H522 lung (assay: NCI-60 one-dose screen, 48 h (100 = growth as untreated, 0 = no growth, -100 = all killed)). Conditions: 10 µM unless noted.
For `CCOC(=O)c1cc(C(=O)c2cc(OC)cc(OC)c2)n2ncccc12`, the growth was 25.4%.
With `CO[C@H]1/C=C/O[C@@]2(C)Oc3c(C)c(O)c4c(O)c(c5c(nc6cc(C)ccn65)c4c3C2=O)NC(=O)/C(C)=C\C=C\[C@H](C)[C@H](O)[C@@H](C)C(O)[C@@H](C)[C@H](OC(C)=O)[C@@H]1C` (stereo not given in full) the growth was 91.1%.
Compound `CN1CCN(Cn2nc(-c3cc(Cl)cc(Cl)c3Cl)oc2=S)CC1` has a growth of 91.1%.
`COC1=C(OC)C(=O)C(CCCCCCCCCCO)=C(C)C1=O` showed a growth of 63.7%.
With `COCCn1cc(-c2nc(-c3cc4cccnc4n3C)cs2)c2cc(OC)ccc21` the growth was 41.9%.
`O=C(/C=C/c1ccc(Cl)cc1)c1ccc(-n2cc(CN3CCN(c4cc5c(cc4F)c(=O)c(C(=O)O)cn5C4CC4)CC3)nn2)cc1` showed a growth of 79.1%.
With `Cc1ccc(S(=O)(=O)c2nc(-c3ccccc3)oc2S(C)=O)cc1` (stereo not given) the growth was -74.5% (active).
`CNC(=O)c1cc(Oc2ccc3nc(NC(=O)Nc4ccc(F)cc4F)sc3c2)ccn1` gave a growth of 68.7%.
Work on `CCCCN(CCC#N)C(N)=O` yielded a growth of 105%.
`COc1cccc(/C=C2\CCc3ccccc3C2=O)c1` showed a growth of 62.9%.
For `C#Cc1c(I)n(C2OC(CO[Si](C)(C)C(C)(C)C)C3OC(C)(C)OC32)c(=O)[nH]c1=O` (stereo not given), the growth was 101%.
For `COc1cc(/C=C2\C(=O)N(CCOc3cc(O)c4c(=O)cc(-c5ccccc5)oc4c3)c3ccccc32)cc(OC)c1O`, the growth was 60.1%.
With `O=C1c2ccccc2-c2c1c1ccncc1c(=O)n2CCCn1ccnc1` the growth was 29.6%.
Compound `COc1cc(OCc2cccc(-c3ccccc3)c2C)cc(OC)c1CN1CCCCC1C(=O)NCCOCCOCCN` (stereo not given) has a growth of 93.3%.
`COc1ccc(-c2cn(Cc3ccc4c(Br)cc(Br)c(O)c4n3)nn2)cc1` showed a growth of 58.5%.
Work on `O=c1c(Cc2ccc(F)cc2)cc(-c2ccccc2)nn1C/C(=N/O)c1ccccc1` yielded a growth of 42.6%.
For `C1=C2CCCC3=Cc4ccccc4OC23Oc2ccccc21`, the growth was 3.9% (active).
For `N/C(=N\c1nc2ccccc2s1)NC(=O)Nc1ccccc1`, the growth was -13.2% (active).
In the case of `C=C(C)[C@@H]1CC[C@]2(COCCCNCCCN)CC[C@]3(C)[C@H](CC[C@@H]4[C@@]5(C)CC[C@H](OCCCN)C(C)(C)[C@@H]5CC[C@]43C)[C@@H]12`, the growth is reported as -69.6% (active).
For `N#CC1=C(N)Oc2c(ccc3ccccc23)C1c1cc2ccccc2n2nnnc12` (stereo not given), the growth was 12.3%.
With `CC(C)(C#N)c1cc(C(=O)Nc2cc(Nc3ncccc3-c3ncnc4nc[nH]c34)ccc2F)cc(C(F)(F)F)c1` the growth was 62%.
With `CN1CCN(CC(=O)N(C)c2ccc(N=C(c3ccccc3)c3c(O)[nH]c4ccc([N+](=O)[O-])cc34)cc2)CC1` the growth was 86.8%.
`Cc1c(Cl)cccc1NC(=O)c1sc2nc3c(cc2c1N)CCCC3` was tested, and the growth was 4.4% (active).
Work on `COC(=O)c1c(C)nc(C)c2c1C(=O)C(Br)=C(NCCN1CCOCC1)C2=O` yielded a growth of 102%.
`COc1ccccc1NC(=O)n1c(=O)cc(C)c2ccc(O)cc21` was tested, and the growth was 96.2%.
With `C#CCOC(=O)C(N)CSSCC(N)C(=O)O` (stereo not given) the growth was 86.1%.
Work on `CN(C)CCOc1nc2c3cc([N+](=O)[O-])ccc3nn2c2ccccc12` yielded a growth of 46.2%.
With `CC(=O)Oc1ccccc1C(=O)N(Cc1ccc2c(Cl)cc(Cl)c(O)c2n1)c1ccccc1` the growth was 72.2%.
`C=CCOC(=O)C1=C(C)N(CC)C(=O)N(CC)C1c1c(Cl)n(C)c2ccccc12` (stereo not given) gave a growth of 84.8%.
For `CNC(=O)c1cc(Oc2ccc3nc(NC(=O)c4cc(C(F)(F)F)cc(C(F)(F)F)c4)sc3c2)ccn1`, the growth was -9.54% (active).
Compound `COc1cc(C2=Nc3c(N)nc(N)nc3NC(c3cccc(Nc4ccnc5cc(C(F)(F)F)ccc45)c3)C2)cc(OC)c1OC` (stereo not given) has a growth of 97.1%.
In the case of `c1ccc2[nH]c(-c3ccc(-c4nccc5c4[nH]c4ccccc45)cc3)nc2c1`, the growth is reported as 27.3%.
`COc1ccc(/C=C2/CCc3cc4ccc(OC)cc4[o+]c32)c(O)c1` was tested, and the growth was 77.5%.
`Cc1c(-c2cnc3ccc(Cl)cc3c2C(=O)O)nnn1-c1ccc(Cl)cc1` showed a growth of 89.1%.
Work on `COc1ccc(NC(=O)c2ccc(NC3=C(c4ccc(Cl)cc4)C(=O)NC3=O)cc2)cc1` yielded a growth of 45.2%.
For `O=C1CC2C=CCN2C=C1NC(=O)c1ccccc1` (stereo not given), the growth was 104%.
Compound `COc1cccc(CNc2nnc(C)c(C)n2)c1O` has a growth of 90.7%.
Compound `COc1cc2c(c(OC)c1OC)CCC(c1cccc(C(=O)Nc3ccc([N+](=O)[O-])cc3)c1)O2` (stereo not given) has a growth of 49.6%.
In the case of `CO[C@]12C=C/C(=C(/C(=O)OCc3cccnc3)C(=O)CCCCCCCC[C@]3(OC)C=C/C(=C(/C(=O)OCc4cccnc4)C(=O)CCCCCCCC1)O3)O2`, the growth is reported as -39.6% (active).
For `O=c1cc(-c2nccc3c2[nH]c2ccccc23)c2cc(Cl)ccc2o1`, the growth was 14.4%.
